Laboratory results reported in PubChem BioAssay (Tox21).
Results filed as inconclusive are left out. Calls of active or inactive are those of the source. Unless noted, calls come from the whole dose curve; as a rule, active = well fitted curve in the direction sought with a large enough effect in the repeat runs; inconclusive = weak or mixed curves; inactive = no such curve, though single readings can be large; an effect the other way counts as inactive or inconclusive.

What was measured:
[1] = qHTS RealTime-Glo MT Cell Viability Assay in HEK293 cells - 8 hour (AID 1224887); note: top concentration of the series differs between compounds; nearly all actives have a fitted effect of over 50% in size
Procedure, shortened: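 600 cells/well were plated with the nonlytic NanoLuc/prosubstrate reagent, pre-incubated 5 h, then given 23 nL of compound in DMSO. Incubation at 37 C for 40 h, with luminescence from viable-cell-reduced substrate read repeatedly from 0 h.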

[2] = A CellTox Green Cytotoxicity Assay to monitor cytotoxicity in HEK293 cells - 16 hour (AID 1224888); note: nearly all actives have a fitted effect of over 35% in size
Procedure, shortened: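 HEK293 cells, 600/well, were preincubated 5 hours and then exposed to compounds at 37 C for up to 40 hours. A cell-impermeant cyanine dye staining dead-cell DNA was read by fluorescence at 0, 8, 16, 24, 32 and 40 h time points.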

[3] = qHTS RealTime-Glo MT Cell Viability Assay in HepG2 cells - 0 hour (AID 1224889); note: nearly all actives have a fitted effect of over 50% in size
Procedure, shortened: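 Real-time, nonlytic viability: 600 HepG2 cells/well mixed with NanoLuc enzyme plus prosubstrate; 5 h settle, compound (DMSO) added by pintool; luminescence monitored over 40 h at 37 C.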

[4] = A CellTox Green Cytotoxicity Assay to monitor cytotoxicity in HepG2 cells - 8 hour (AID 1224890); note: nearly all actives have a fitted effect of over 45% in size
Procedure, shortened: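 HepG2 cells, 600/well, preincubated 5 h with CellTox Green dye, then exposed to Tox21 compounds in DMSO at 37 C for up to 40 h. Dead-cell DNA fluorescence read at the indicated time point.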

[5] = qHTS assay to identify small molecule antagonists of the estrogen receptor alpha (ER-alpha) signaling pathway using the BG1 cell line in the presence of 0.1 nM 17-beta-estradiol - cell viability counter screen (AID 1259241); note: nearly all actives have a fitted effect of over 40% in size
Procedure, shortened: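 Live-cell protease activity (CellTiter-Fluor fluorescence, 30 min) was read in the same wells after VM7Luc4E2 cells had been exposed to compounds with 0.1 nM 17beta-estradiol for 22 hr at 37C.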

[6] = qHTS assay to identify small molecule antagonists of the androgen receptor (AR) signaling pathway using the MDA cell line in the presence of 0.5 nM R1881 - cell viability counter screen (AID 1259242); note: nearly all actives have a fitted effect of over 45% in size
Procedure, shortened: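 MDA-kb2 cells (MMTV-luciferase, AR/GR responsive) were treated with compounds plus 0.5 nM R1881 (final) for 16 hr at 37C, 0% CO2. Viability was then read in the same wells as live-cell protease fluorescence (CellTiter-Fluor, 30 min).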

[7] = target: Androgen receptor (Homo sapiens) (UniProt P10275); test: qHTS assay to identify small molecule antagonists of the androgen receptor (AR) signaling pathway using the MDA cell line in the presence of 0.5 nM R1881 (AID 1259243); note: nearly all actives have a fitted effect of over 50% in size
Procedure, shortened: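 MDA-kb2 cells (MMTV-luciferase, responsive to AR and GR) at 3,000/well, rested 5 h at 37C, 0% CO2, then given compounds plus 0.5 nM R1881 (final) for 16 hr. Luciferase read with ONE-Glo after 30 min at room temperature.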

[8] = target: Estrogen receptor (Homo sapiens) (UniProt P03372); test: qHTS assay to identify small molecule antagonists of the estrogen receptor alpha (ER-alpha) signaling pathway using the BG1 cell line in the presence of 0.1 nM 17-beta-estradiol (AID 1259244); note: nearly all actives have a fitted effect of over 50% in size
Procedure, shortened: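 VM7Luc4E2 cells (endogenous full-length ER-alpha, 4×ERE-luciferase), kept 5 days in phenol red-free, charcoal-stripped FBS medium; 4,000 cells/well. Compounds added with 0.1 nM (final) 17beta-estradiol, 22 hr at 37C; luminescence read with ONE-Glo after 30 min.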

[9] = qHTS assay to identify small molecule HDAC inhibitors (AID 1259364); note: top concentration of the series differs between compounds; nearly all actives have a fitted effect of over 45% in size
Procedure, shortened: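 Wild-type HCT-116 cells, plated overnight at 37 C, exposed to compounds 2 hr at 37 C; luminogenic HDAC-Glo substrate then added 30 min at room temperature. Luminescence reports relative endogenous class I/II HDAC activity.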

[10] = qHTS assay to identify small molecule HDAC inhibitors - cell viability counter screen (AID 1259365)
Procedure, shortened: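 HCT-116 (wild type), 1,500 cells/well, overnight 37C/5% CO2; compound in DMSO 2hr; CellTiter-Glo 30min RT; luminescence read.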

[11] = qHTS assay to identify small molecule antagonists of the sonic hedgehog signaling (Shh) pathway - cell viability counter screen (AID 1259367); note: nearly all actives have a fitted effect of over 55% in size
Procedure, shortened: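 After a 4 hr settling period, 3T3 Gli1-Luc cells were treated with DMSO-dissolved chemicals and conditioned medium, kept 24 hr at 37C in 5% CO2, and assayed for viability by CellTiter-Fluor fluorescence following 1 hr reagent incubation.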

[12] = qHTS assay to identify small molecule agonists of the sonic hedgehog signaling (Shh) pathway (AID 1259368; calls by dose curve;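 note: NIH/3T3-derived 3T3Gli1-Luc cells carrying a stable Gli1-driven firefly luciferase reporter; series mostly up to about 92 µM; nearly all actives have a fitted effect of over 15% in size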)
Procedure, shortened: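 NIH/3T3-derived 3T3Gli1-Luc cells with stably integrated Gli1-driven firefly luciferase, 2,000 cells/well, compounds added after 4 hr. Incubated 24 hr at 37C, 5% CO2; luminescence read after 30 min with luciferase reagent at room temperature.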

[13] = qHTS assay to identify small molecule antagonists of the sonic hedgehog signaling (Shh) pathway (AID 1259369; calls by dose curve; note: nearly all actives have a fitted effect of over 45% in size)
Procedure, shortened: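 NIH/3T3-derived Gli1-Luc reporter cells plated 4 h, dosed with compound, then stimulated with conditioned medium for 24 h at 37 C. Firefly luciferase luminescence read after 30 min with detection reagent at room temperature.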

[14] = target: Estrogen receptor beta (Homo sapiens) (UniProt Q92731); test: qHTS assay to identify small molecule agonists of the estrogen receptor beta (ER-beta) signaling pathway (AID 1259377; active = well fitted activation curve with a large enough effect in the signal ratio in the repeat runs, not every such curve was filed as active; the % refers to the signal ratio)
Procedure, shortened: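 Beta-lactamase reporter readout: fluorescence of LiveBLAzer B/G FRET substrate after 2 h at room temperature, following 16 h compound treatment of ER-beta-UAS-bla HEK293T cells at 37C in 2% charcoal-stripped FBS medium.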

[15] = target: Estrogen receptor beta (Homo sapiens) (UniProt Q92731); test: qHTS assay to identify small molecule antagonists of the estrogen receptor beta (ER-beta) signaling pathway (AID 1259378; active = well fitted inhibition curve with a large enough effect in the signal ratio in the repeat runs, not every such curve was filed as active; the % refers to the signal ratio)
Procedure, shortened: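 ER-beta-UAS-bla HEK293T (GripTite) cells in 2% charcoal-stripped FBS medium were preincubated 6 hr at 37C, dosed with compound, then stimulated with 1 nM E2 (final) for 16 hr; beta-lactamase reporter read by B/G FRET fluorescence after 2 hr substrate loading.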

[16] = qHTS assay to identify small molecule agonists of the androgen receptor (AR) signaling pathway in the presence of an antagonist - cell viability counter screen (AID 1259379);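 note: MDA-kb2 human breast cancer cells carrying an MMTV luciferase reporter; series mostly up to about 92 µM; nearly all actives have a fitted effect of over 25% in size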
Procedure, shortened: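 MDA-kb2 cells (MMTV-luciferase, AR/GR), 3,000/well, 5 h attachment, then 3.0 µM nilutamide (final) and compounds at 15 concentrations. Viability by CellTiter-Fluor fluorescence after 16 h at 37 °C, 0% CO2, in the reporter wells.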

[17] = qHTS assay to identify small molecule agonists of the estrogen receptor beta (ER-beta) signaling pathway - cell viability counter screen (AID 1259380); note: nearly all actives have a fitted effect of over 30% in size
Procedure, shortened: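 ER-beta-UAS-bla HEK293T cells in medium with 2% charcoal-stripped FBS, pre-incubated 6 hr, then treated 16 hr at 37C. Cytotoxicity read in the same wells by CellTiter-Glo luminescence after 30 min at room temperature.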

[18] = target: Androgen receptor (Homo sapiens) (UniProt P10275); test: qHTS assay to identify small molecule agonists of the androgen receptor (AR) signaling pathway in the presence of an antagonist (AID 1259381; calls by dose curve; note: nearly all actives have a fitted effect of over 15% in size)
Procedure, shortened: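 MDA-kb2 cells carrying MMTV-luciferase (AR/GR responsive), 3,000 cells/well, co-treated with 3.0 uM nilutamide final. Compounds at 15 concentrations, 16 hr at 37C without CO2. Luciferase luminescence read after 30 min with ONE-Glo.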

[19] = qHTS assay to identify small molecule agonists of the sonic hedgehog signaling (Shh) pathway - cell viability counter screen (AID 1259366); note: nearly all actives have a fitted effect of over 50% in size
Procedure, shortened: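 CellTiter-Fluor fluorescence read-out, 1 hr at 37C, added after 23hr compound exposure. Cells: 3T3 Gli1-Luc, an NIH/3T3 clone with stably integrated Gli1-Luc reporter, plated 4hr before compound.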

[20] = qHTS assay to identify small molecule phospholipidosis (PLD) inducers (AID 1259344; active = well fitted curve in the direction sought with a large enough effect; an effect the other way counts as inactive or inconclusive)
Procedure, shortened: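 HepG2 cells grown on collagen I take up LipidTOX Red while exposed to compound for 24 h; after fixation they are imaged at 20x and pit metrics are extracted.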

Measured: Potency

Chain of Androgen receptor (Homo sapiens) (P10275 whole entry, looked up): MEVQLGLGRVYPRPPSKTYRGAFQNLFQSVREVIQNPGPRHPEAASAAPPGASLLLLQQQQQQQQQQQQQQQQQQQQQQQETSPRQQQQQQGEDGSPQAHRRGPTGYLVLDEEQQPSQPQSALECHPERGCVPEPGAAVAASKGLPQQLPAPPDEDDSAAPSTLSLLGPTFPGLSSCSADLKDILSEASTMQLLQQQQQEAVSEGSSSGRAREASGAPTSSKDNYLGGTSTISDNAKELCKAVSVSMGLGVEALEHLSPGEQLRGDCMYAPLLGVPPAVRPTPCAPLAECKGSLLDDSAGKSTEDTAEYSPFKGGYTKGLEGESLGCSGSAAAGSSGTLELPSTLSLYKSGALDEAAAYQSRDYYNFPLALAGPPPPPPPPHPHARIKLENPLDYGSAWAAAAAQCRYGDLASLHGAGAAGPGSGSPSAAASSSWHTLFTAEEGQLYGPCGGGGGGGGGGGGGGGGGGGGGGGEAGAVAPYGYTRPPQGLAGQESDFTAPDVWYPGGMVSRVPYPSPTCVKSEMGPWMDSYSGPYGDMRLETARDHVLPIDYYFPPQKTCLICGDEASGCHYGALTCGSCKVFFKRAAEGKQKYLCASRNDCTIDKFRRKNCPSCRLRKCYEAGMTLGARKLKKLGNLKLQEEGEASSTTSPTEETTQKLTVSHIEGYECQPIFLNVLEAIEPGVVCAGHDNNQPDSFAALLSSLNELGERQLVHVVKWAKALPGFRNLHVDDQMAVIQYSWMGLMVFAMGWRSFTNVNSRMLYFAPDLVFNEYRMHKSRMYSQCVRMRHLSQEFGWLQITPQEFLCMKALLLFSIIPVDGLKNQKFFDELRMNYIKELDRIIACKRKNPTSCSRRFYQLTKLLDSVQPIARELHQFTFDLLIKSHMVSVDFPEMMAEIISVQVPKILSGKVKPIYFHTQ
Chain of Estrogen receptor (Homo sapiens) (P03372 whole entry, looked up): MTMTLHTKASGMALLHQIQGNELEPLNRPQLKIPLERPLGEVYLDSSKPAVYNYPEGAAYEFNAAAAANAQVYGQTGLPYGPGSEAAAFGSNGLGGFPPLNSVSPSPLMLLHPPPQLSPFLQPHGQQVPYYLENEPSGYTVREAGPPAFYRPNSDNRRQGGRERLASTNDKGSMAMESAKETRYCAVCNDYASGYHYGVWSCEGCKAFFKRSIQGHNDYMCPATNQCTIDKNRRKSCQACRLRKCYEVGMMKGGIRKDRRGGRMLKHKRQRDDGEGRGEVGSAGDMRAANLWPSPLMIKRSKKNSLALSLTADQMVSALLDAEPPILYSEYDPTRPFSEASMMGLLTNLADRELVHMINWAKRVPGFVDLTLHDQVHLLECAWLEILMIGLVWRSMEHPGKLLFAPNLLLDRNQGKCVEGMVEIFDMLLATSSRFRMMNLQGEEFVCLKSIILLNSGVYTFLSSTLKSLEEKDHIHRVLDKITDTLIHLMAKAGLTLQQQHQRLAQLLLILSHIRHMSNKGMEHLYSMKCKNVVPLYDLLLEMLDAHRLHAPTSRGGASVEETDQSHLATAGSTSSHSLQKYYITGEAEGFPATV
Chain of Estrogen receptor beta (Homo sapiens) (Q92731 whole entry, looked up): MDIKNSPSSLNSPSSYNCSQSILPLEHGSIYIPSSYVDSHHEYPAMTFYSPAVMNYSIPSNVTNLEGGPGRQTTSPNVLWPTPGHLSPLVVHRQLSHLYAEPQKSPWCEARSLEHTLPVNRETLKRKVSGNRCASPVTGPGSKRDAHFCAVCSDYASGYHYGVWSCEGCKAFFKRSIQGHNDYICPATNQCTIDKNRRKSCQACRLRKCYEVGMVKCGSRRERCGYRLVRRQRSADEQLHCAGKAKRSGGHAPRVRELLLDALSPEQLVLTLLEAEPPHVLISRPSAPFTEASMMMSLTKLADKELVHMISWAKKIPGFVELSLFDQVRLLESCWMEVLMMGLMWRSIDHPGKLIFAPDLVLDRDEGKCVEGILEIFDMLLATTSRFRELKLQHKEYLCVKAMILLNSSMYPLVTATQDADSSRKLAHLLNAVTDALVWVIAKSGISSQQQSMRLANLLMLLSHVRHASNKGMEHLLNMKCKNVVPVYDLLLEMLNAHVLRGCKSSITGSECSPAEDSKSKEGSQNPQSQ

CC(=O)CC(=O)OC(C)(C)C
not listed: [19] | [20]
inactive: all other assays above

CCCCC1CCC(O)CC1 (stereo unspecified)
not listed: [8] | [14] | [15] | [20]
inactive: all other assays above

CC(C)(CO)C(O)C(=O)NCCCO (stereo unspecified)
not listed: [7] | [18] | [20]
inactive: all other assays above

OC[C@H]1O[C@@H](O[C@@H]2[C@@H](CO)O[C@](O)(CO)[C@H]2O)[C@H](O)[C@@H](O)[C@H]1O
not listed: [14] | [15]
inactive: all other assays above

CC(=O)O[C@@H]1CC2CCC1(C)C2(C)C (stereo partly specified)
not listed: [8] | [19]
inactive: all other assays above

CCC[C@@H]1C[C@@H](C(=O)N[C@@H]([C@H]2O[C@H](SC)[C@H](O)[C@@H](O)[C@H]2O)[C@@H](C)O)N(C)C1
not listed: [7] | [18]
inactive: all other assays above

CCO[Si](CC)(OCC)OCC
not listed: [20]
inactive: all other assays above

CC(C)OC(=O)OCOP(=O)(CO[C@H](C)Cn1cnc2c(N)ncnc21)OCOC(=O)OC(C)C
not listed: [7] | [13] | [18]
inactive: all other assays above

Cc1ncc([N+](=O)[O-])n1CC(C)O (stereo unspecified)
not listed: [7] | [13] | [16] | [18]
inactive: all other assays above

OCC1CCC(CO)CC1 (stereo unspecified)
not listed: [20]
inactive: all other assays above

CC1(C)O[C@H]2CC(=O)OC[C@]23[C@H]2CC[C@@]4(C)[C@H](c5ccoc5)OC(=O)[C@H]5O[C@]54[C@]2(C)C(=O)C[C@@H]13
not listed: [7] | [13] | [16] | [18]
inactive: all other assays above

O=C(CN1CCNCC1)NC1CCCCC1
not listed: [7] | [14] | [15] | [18]
inactive: all other assays above

CC(S)C(C)S (stereo unspecified)
not listed: [19] | [20]
inactive: all other assays above
